Data on ten compounds can be found in PubChem BioAssay (NCI).

Test systems include RPMI-8226 leukemia; OVCAR-8 ovarian; OVCAR-5 ovarian; OVCAR-4 ovarian; SK-OV-3 ovarian; IGROV1 ovarian; OVCAR-3 ovarian; HS 578T breast; NCI/ADR-RES ovarian; T-47D breast; BT-549 breast; MDA-MB-435 melanoma; SW-620 colon; MCF7 breast; HCT-116 colon; HCC-2998 colon; KM12 colon; SR leukemia.
Test in all cases: NCI-60 one-dose screen, 48 h (100 = growth as untreated, 0 = no growth, -100 = all killed)
Holding throughout (conditions): 10 µM unless noted

The panel holds about 83,000 compounds, 20% with a hit somewhere; the sample as a whole holds those more often.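 Negative percent growth values reflect cell death: -40 means 40% of the cells present at the start died, and -100 means all died.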 A number with no mark means an inactive call. Active and inactive are the calls of the source. Rule for the calls: active = growth percent below 10; inactive = the rest.

Consider `COC(=O)c1cc(=O)nc(N/N=C/c2ccccc2O)s1`, for which the growth with RPMI-8226 leukemia was 87.9%; with OVCAR-8 ovarian it was 97.5%; in the assay with OVCAR-5 ovarian, 104%; with OVCAR-4 ovarian, 50.8%; in the assay on SK-OV-3 ovarian, 103%; in the assay on IGROV1 ovarian, 88.6%. In addition, the growth with OVCAR-3 ovarian was 88.6%; in the assay with HS 578T breast it was 108%; in the assay with NCI/ADR-RES ovarian, 89.3%; in the assay on T-47D breast it was 73.1%; with BT-549 breast, 94.7%; in the assay with MDA-MB-435 melanoma, 100%. Also, the growth is 106% in the assay on SW-620 colon; 5.18% (active) with MCF7 breast; 58.7% in the assay with HCT-116 colon; 89.1% with HCC-2998 colon; 95.3% in the assay with KM12 colon.
Regarding `COc1ccc(/C=N/c2cc(C(C)(C)C)nn2-c2ccccc2)cc1`, the growth in the assay with SR leukemia is 78.4%; with OVCAR-8 ovarian, 97%; in the assay on OVCAR-5 ovarian it was 113%; in the assay on OVCAR-4 ovarian, 109%; in the assay with SK-OV-3 ovarian, 101%; in the assay on OVCAR-3 ovarian it was 125%. Further, the growth in the assay with HS 578T breast was 107%; in the assay with NCI/ADR-RES ovarian, 118%; in the assay with T-47D breast it was 85.8%; with BT-549 breast, 128%; with MDA-MB-435 melanoma it was 95.5%; with MCF7 breast, 88.8%. Further, the values for the growth in the assay with HCT-116 colon, in the assay on HCC-2998 colon and in the assay with KM12 colon were 92.8%, 132% and 104%, respectively.
On to `COc1cc([C@@H]2c3cc4c(cc3[C@H](O)[C@H]3COC[C@@H]23)OCO4)cc(OC)c1OC`, for which the growth is 25.9% in the assay with SR leukemia; 98.9% in the assay with OVCAR-8 ovarian; 101% with OVCAR-5 ovarian; 85.8% in the assay with OVCAR-4 ovarian; 98.3% in the assay with SK-OV-3 ovarian; 71.1% with IGROV1 ovarian. The growth in the assay on OVCAR-3 ovarian is 56.8%; with NCI/ADR-RES ovarian, 64.9%; in the assay on T-47D breast, 83.7%; with BT-549 breast it was 90.6%; in the assay with MDA-MB-435 melanoma, -12.4% (active); in the assay with MCF7 breast it was 30.9%. In addition, the growth in the assay with HCT-116 colon is 66.7%; in the assay with HCC-2998 colon, 85.5%; in the assay with KM12 colon, 49.5%.
Consider `COc1cccc(-c2cc(-c3cc4ccccc4oc3=O)nc(N)n2)c1`, for which the growth in the assay on SR leukemia is 92.3%; in the assay on RPMI-8226 leukemia, 108%; with OVCAR-8 ovarian, 111%; in the assay on IGROV1 ovarian, 70%; in the assay on OVCAR-3 ovarian, 95%; with HS 578T breast, 80.8%. Also, the growth is 105% in the assay with NCI/ADR-RES ovarian; 119% in the assay with MDA-MB-435 melanoma; 103% in the assay on SW-620 colon; 70% in the assay on MCF7 breast; 95.1% in the assay with HCT-116 colon; 95.4% in the assay on KM12 colon.
With `OC(c1ccccc1)(c1ccccc1)C(F)(F)F`, the growth was 85.3% in the assay on SR leukemia; 112% in the assay with OVCAR-8 ovarian; 93.9% with OVCAR-5 ovarian; 122% in the assay with OVCAR-4 ovarian; 103% in the assay with SK-OV-3 ovarian; 115% in the assay with IGROV1 ovarian. For the same compound, the growth in the assay on NCI/ADR-RES ovarian is 106%; with T-47D breast, 92.1%; in the assay with MDA-MB-435 melanoma it was 103%; in the assay with MCF7 breast it was 104%; in the assay on HCT-116 colon it was 107%; with KM12 colon it was 92.3%.
Take `CCOC(=O)c1cc(-c2ccc(OC)cc2)[nH]c1NNC(=O)CCOC`: the growth in the assay on SR leukemia is 87.7%; in the assay with RPMI-8226 leukemia it was 98.2%; in the assay on OVCAR-8 ovarian, 106%; in the assay with OVCAR-4 ovarian it was 113%; in the assay on SK-OV-3 ovarian, 105%; with IGROV1 ovarian, 2.76% (active). Moreover, the growth is 82.5% in the assay with OVCAR-3 ovarian; 104% with HS 578T breast; 125% with NCI/ADR-RES ovarian; 95.2% in the assay on T-47D breast; 91.9% in the assay on BT-549 breast; 96.9% in the assay on MDA-MB-435 melanoma. The growth with SW-620 colon was 101%; in the assay with MCF7 breast, 113%; with HCT-116 colon, 93.8%; with HCC-2998 colon, 122%; with KM12 colon, 118%.
In the case of `C[n+]1c2ccccc2c(Nc2ccc(NS(=O)(=O)CCCCN=C(N)N)cc2)c2ccc(N)cc21`, the growth is 48.6% in the assay on RPMI-8226 leukemia; 54.4% in the assay with OVCAR-8 ovarian; 71.9% in the assay on OVCAR-5 ovarian; 72.9% in the assay with OVCAR-4 ovarian; 51% in the assay with SK-OV-3 ovarian; 45.9% in the assay on IGROV1 ovarian. Also, the growth in the assay on OVCAR-3 ovarian is 68.5%; in the assay with HS 578T breast it was 34.5%; in the assay on NCI/ADR-RES ovarian it was 97.5%; in the assay with T-47D breast, 21.9%; in the assay on BT-549 breast it was 88.7%; with MDA-MB-435 melanoma, 87.8%. In addition, the growth in the assay on SW-620 colon was 59.1%; in the assay on MCF7 breast it was 19.7%; with HCT-116 colon, 37.3%; with HCC-2998 colon, 40.6%; in the assay with KM12 colon, 42.3%.
In the case of `O=C(Nc1ccc(-n2cc(-c3ccncc3)c(-c3ccc(Cl)c(O)c3)n2)cc1)c1ccc(Cl)c(Cl)c1`, the growth in the assay on SR leukemia is 5.94% (active); with RPMI-8226 leukemia, -25.9% (active); with OVCAR-8 ovarian it was 38.5%; in the assay with OVCAR-4 ovarian it was 47.4%; in the assay on SK-OV-3 ovarian, 34.1%; with IGROV1 ovarian, 67.4%. Besides, the growth in the assay with OVCAR-3 ovarian is 61.3%; in the assay with HS 578T breast, -35.1% (active); in the assay with NCI/ADR-RES ovarian, 51.6%; in the assay on T-47D breast it was 71.9%; in the assay with MDA-MB-435 melanoma, 43.5%; with SW-620 colon it was 11.2%. The growth was 27.9% in the assay with MCF7 breast, 16.8% with HCT-116 colon, 10.1% in the assay with HCC-2998 colon and 0.115% (active) in the assay with KM12 colon.
As for `N=C(N)c1ccc(-c2ccc(-c3ccc(F)cc3)s2)cc1`, the growth with SR leukemia is -24.2% (active); in the assay on RPMI-8226 leukemia, -55.5% (active); with OVCAR-8 ovarian, -28.4% (active); in the assay with OVCAR-4 ovarian, -70.8% (active); in the assay with SK-OV-3 ovarian it was -80% (active); in the assay on OVCAR-3 ovarian, -92.4% (active). The growth was -59.4% (active) with HS 578T breast; -77.1% (active) in the assay on NCI/ADR-RES ovarian; -57.5% (active) in the assay with T-47D breast; -19.9% (active) in the assay with BT-549 breast; -99.2% (active) in the assay on MDA-MB-435 melanoma; -87.9% (active) with SW-620 colon. Further, the growth is -83.5% (active) in the assay with MCF7 breast, -83.3% (active) in the assay on HCT-116 colon, -77.5% (active) with HCC-2998 colon and -87.3% (active) in the assay on KM12 colon.
As to `Cc1ccc(S(=O)(=O)N/N=C2\CC3CCC2C3)cc1` (configuration not stated), the growth with SR leukemia is 103%; in the assay on RPMI-8226 leukemia, 104%; in the assay on OVCAR-8 ovarian it was 102%; with OVCAR-4 ovarian, 115%; in the assay on SK-OV-3 ovarian it was 93.9%; in the assay on IGROV1 ovarian, 101%. Further, the growth in the assay with OVCAR-3 ovarian was 113%; with HS 578T breast, 115%; in the assay on NCI/ADR-RES ovarian, 119%; in the assay on BT-549 breast, 107%; in the assay on MDA-MB-435 melanoma, 103%; in the assay with MCF7 breast it was 97%. The values for the growth with HCT-116 colon, with HCC-2998 colon and with KM12 colon were 103%, 120% and 105%, respectively.
